# Experimental data reported in ChEMBL document CHEMBL3988442, “University of Dundee, Small-Polar-MMV Screening Library” (2021).
# Biological target: T1, Aspartate--tRNA(Asp/Asn) ligase (Mycobacterium tuberculosis (strain ATCC 25618 / H37Rv)) (UniProt P9WFW3); also: in the data most compounds retested in dose-response had high values
# T1 sequence (whole entry): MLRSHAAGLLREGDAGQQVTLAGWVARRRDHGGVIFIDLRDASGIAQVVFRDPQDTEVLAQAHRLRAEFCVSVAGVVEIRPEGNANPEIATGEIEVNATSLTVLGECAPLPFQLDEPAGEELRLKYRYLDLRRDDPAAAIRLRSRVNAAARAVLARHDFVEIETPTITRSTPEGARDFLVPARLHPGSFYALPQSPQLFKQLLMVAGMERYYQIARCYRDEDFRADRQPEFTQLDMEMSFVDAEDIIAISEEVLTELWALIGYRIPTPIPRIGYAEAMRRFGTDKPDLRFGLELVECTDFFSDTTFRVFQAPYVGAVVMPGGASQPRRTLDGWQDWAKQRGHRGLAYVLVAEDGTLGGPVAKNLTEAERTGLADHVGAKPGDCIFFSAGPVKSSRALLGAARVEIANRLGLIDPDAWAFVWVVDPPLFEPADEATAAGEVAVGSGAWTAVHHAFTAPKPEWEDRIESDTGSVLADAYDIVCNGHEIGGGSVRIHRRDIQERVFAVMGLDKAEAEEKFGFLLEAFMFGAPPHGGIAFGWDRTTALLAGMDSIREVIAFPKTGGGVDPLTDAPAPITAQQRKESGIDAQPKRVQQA
# Test: Assay for Asp RNA synthetase-1 from Mycobacterium tuberculosis
# Type: functional
# Design: scale not given: direction of the effect not stated beside the values
# Details: 30 µM
row,Compound,Percent Effect [%]
1,Cc1oc(C)c(C(=O)NCc2ccccn2)c1C,-4.72
2,COc1ccc(CN(C)CC2(O)CCN(C(=O)c3cccn3C)C2)cc1 (stereo not given),2.04
3,COc1ccnc(N2CCN(CC(=O)N3CCOCC3)CC2)n1,-1.91
4,COC(=O)c1ccc(N2CCN(CCN3CCOCC3)C(C)C2)cc1 (stereo not given),-8.26
5,Cc1ccc(Cl)cc1N1CCC(CNC(=O)CCn2ccnn2)C1 (stereo not given),2.9
6,Cc1cnc(NC(=O)c2ccc(-n3ncc(C#N)c3N)cc2)s1,0
7,C[S+]([O-])c1nncn1CC(=O)c1ccc2c(c1)CCO2 (stereo not given),3.29
8,CC(=O)N1CCNCC1c1cccc(C(=O)N(C)C)c1 (stereo not given),-4.15
9,CC(C(=O)N1CCN(c2ccccc2Cl)CC1)n1cncn1 (stereo not given),-1.38
10,CCCOc1cccc(CNC(=O)CN2CCN(C)CC2C)c1 (stereo not given),2.62
11,c1ncn(CC2CCCCN2Cc2noc(C3CC3)n2)n1 (stereo not given),3.28
12,COCC(=O)N1CCC(c2nccnc2Oc2cccnc2C)CC1,3.02
13,CC(NC(=O)c1ccc2c(c1)OCC(=O)N2)c1ccccc1F (stereo not given),7.05
14,CCc1nnsc1C(=O)NC1CCN(c2ccccn2)CC1,-5.57
15,CCNC(=O)c1ncn2c1CN(C)S(=O)(=O)c1ccccc1-2,-3.46
16,CN(C)C(CNC(=O)c1cc2c([nH]c1=O)CCCC2=O)c1ccsc1 (stereo not given),2.97
17,CCc1nc(C(=O)N2CCN(C)CC2C)nn1-c1ccccc1Cl (stereo not given),11.5
18,CCn1ncc(NC(=O)c2cc(C3CC3)nc3c2c(C)nn3C)c1C,-1.99
19,O=C(Nc1ccc(F)cc1F)Nc1c[nH]c(=O)[nH]c1=O,1.82
20,CC(C)c1noc(CCCC(=O)N2CCN(Cc3ccncc3)CC2)n1,3.6

# Biological target: Shiga toxin 2 (Escherichia coli O157:H7) (UniProt P09385+P09386)
# Test: E. coli 0.157:H7 Shiga Toxin SOP - stx2 screening assay
# Type: functional
# Design: scale not given: direction of the effect not stated beside the values
# Details: 30 µM
row,Compound,Percent Effect [%]
1,CCc1cccc(N2CCC(NC(=O)c3cc[nH]n3)CC2)c1,18.9
2,Cc1noc(C(C)C)c1C(=O)NCC(c1cccc(F)c1)N(C)C (stereo not given),8.91
3,CCCc1cc(=O)n(CC(N)=O)c(-n2nc(C)cc2C)n1,-3.82
4,Cc1ccc2c(ccn2CC(=O)NC[C@@H]2CCCN3CCCC[C@H]23)c1,-7.12
5,Cc1ccc(C(=O)N2CCC3(CCC(=O)N(CC(N)=O)C3)CC2)c(O)c1,-12.4
6,CC(COc1ccccc1)NCc1nc(-c2cccnc2)no1 (stereo not given),1.39
7,Cc1cc(CN2CC[C@H]3C[C@H](C(=O)N4CCC(C)CC4)O[C@H]3C2)no1,0.444
8,Cc1cnn(CC2CCCN2CCCc2nc3ccccc3o2)c1 (stereo not given),-14.6
9,O=C(NCc1nnc2ccccn12)N1CCc2sccc2C1,1.75
10,Cc1nn(C)c(Cl)c1C1CCCN1C(=O)c1nccnc1N (stereo not given),22.4
11,c1ccc(-c2nccc(CNCC3CCCN3c3cccnn3)n2)cc1 (stereo not given),11.8
12,COCC(=O)N1CC[C@@H](N2CCOCC2)[C@@H]1Cc1ccccc1,-28.8
13,CCCc1nc(CN2CCCC2Cn2cncn2)cs1 (stereo not given),-7.55
14,Cc1cc(N2CCN(Cc3nccn3C)CC2)cc(C)n1,-75.9
15,COC(=O)C1CCN(c2cncc(-n3nc(C)cc3C)n2)CC1,-51.5
16,Cn1cccc1CNC(=O)CCCc1nnc2ccccn12,-34.1
17,CC(Cc1ccco1)NC(=O)Nc1ccc(S(C)(=O)=O)nc1 (stereo not given),-17.3
18,Cc1nc2c(c(N3CC=CC3)n1)CCN(Cc1ccoc1)CC2,-69.4

row,Compound,Percent Effect [%]
1,Nc1ncc2c(n1)CN(C1CCCC1)C2=O,-55.7
2,CCCN(C(=O)COC)c1nc2c(s1)CCc1c-2cnn1C,-37.9
3,Cc1oc(C)c(C(=O)NCc2ccccn2)c1C,26.9
4,COc1ccc(CN(C)CC2(O)CCN(C(=O)c3cccn3C)C2)cc1 (stereo not given),-5.84
5,COc1ccnc(N2CCN(CC(=O)N3CCOCC3)CC2)n1,26.3
6,COC(=O)c1ccc(N2CCN(CCN3CCOCC3)C(C)C2)cc1 (stereo not given),32.4
7,Cc1ccc(Cl)cc1N1CCC(CNC(=O)CCn2ccnn2)C1 (stereo not given),-49.4
8,Cc1cnc(NC(=O)c2ccc(-n3ncc(C#N)c3N)cc2)s1,-13.3
9,C[S+]([O-])c1nncn1CC(=O)c1ccc2c(c1)CCO2 (stereo not given),-38.1
10,CC(=O)N1CCNCC1c1cccc(C(=O)N(C)C)c1 (stereo not given),8.72
11,CC(C(=O)N1CCN(c2ccccc2Cl)CC1)n1cncn1 (stereo not given),-19.8
12,CCCOc1cccc(CNC(=O)CN2CCN(C)CC2C)c1 (stereo not given),-7.72
13,c1ncn(CC2CCCCN2Cc2noc(C3CC3)n2)n1 (stereo not given),26
14,COCC(=O)N1CCC(c2nccnc2Oc2cccnc2C)CC1,6.27
15,CC(NC(=O)c1ccc2c(c1)OCC(=O)N2)c1ccccc1F (stereo not given),24
16,CCc1nnsc1C(=O)NC1CCN(c2ccccn2)CC1,-24.7
17,CCNC(=O)c1ncn2c1CN(C)S(=O)(=O)c1ccccc1-2,-5.52
